Test results from PubChem BioAssay AID1053 (University of Pittsburgh Molecular Library Screening Center, 2008).
“And” between values parts separate entries of the source, which are not always exact repeats. Identical values can stand only once. Unmarked numbers belong to inactive results. The source made the active and inactive calls. The rule behind the calls is not given here.

Molecular target: Serine/threonine-protein kinase PLK1 (Homo sapiens) (UniProt P53350)
Assay: Plk1 polo box domain binding inhibitors, SAR follow-up, biochemical, fluorescence polarization, purchased analogs (AID 1053)
Conditions: Plk1 PBD fluorescence polarization peptide binding; at 20 µM; active compounds read high

Chain of Serine/threonine-protein kinase PLK1 (Homo sapiens) (P53350 whole entry, looked up, the tested form may be a part): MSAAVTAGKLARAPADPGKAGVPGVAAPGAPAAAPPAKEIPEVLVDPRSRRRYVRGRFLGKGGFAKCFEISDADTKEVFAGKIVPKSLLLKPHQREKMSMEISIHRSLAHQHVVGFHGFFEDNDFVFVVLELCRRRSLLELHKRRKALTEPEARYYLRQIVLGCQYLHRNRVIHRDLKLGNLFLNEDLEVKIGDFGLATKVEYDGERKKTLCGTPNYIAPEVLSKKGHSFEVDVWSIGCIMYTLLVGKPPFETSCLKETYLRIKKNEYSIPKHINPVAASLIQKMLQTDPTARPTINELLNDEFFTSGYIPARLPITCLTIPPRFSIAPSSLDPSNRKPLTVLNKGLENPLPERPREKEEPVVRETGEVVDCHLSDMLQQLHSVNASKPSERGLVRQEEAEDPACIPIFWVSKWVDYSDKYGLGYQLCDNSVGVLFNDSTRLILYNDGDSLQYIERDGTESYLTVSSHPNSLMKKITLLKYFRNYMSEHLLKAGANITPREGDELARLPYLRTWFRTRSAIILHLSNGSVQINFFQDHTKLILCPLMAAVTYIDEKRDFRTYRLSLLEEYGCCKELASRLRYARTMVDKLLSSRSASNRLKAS

**Q.** `CCOC(=O)c1ccc(N=Cc2c(O)n(Cc3cccs3)c(=O)[nH]c2=O)cc1` was tested. Which inhibition did it give?
**A.** -25.6%

**Q.** For `CCOC(=O)c1ccc(NC(=O)c2cc(C)cc(C)c2)cc1`, which inhibition is on record?
**A.** -13.8%

**Q.** `CC(=O)N(/C=C1\Sc2ccccc2C1=O)c1cc(C(F)(F)F)ccc1Cl` was tested. Which inhibition did it give?
**A.** -73.4% and -36.2%

**Q.** For `CCOC(=O)c1ccc(NC(=O)c2ccc(NC(=O)CC)cc2)cc1`, which inhibition is on record?
**A.** -9.03%

**Q.** How did the inhibition turn out when `Cn1c(=O)[nH]c2nnc(-c3ccc4c(c3)OCO4)nc2c1=O` was run?
**A.** -38.9% and 28%

**Q.** Which inhibition does the source give for `CCn1nc(-c2cccc(Cl)c2)nc2c(=O)n(C)c(=O)nc1-2` here?
**A.** -5.43% and -17.8%

**Q.** With `CCOC(=O)c1ccc(N=Cc2c(O)n(Cc3ccccc3)c(=O)[nH]c2=O)cc1` as the compound, how does the inhibition read?
**A.** -22.9%

**Q.** With `CCOC(=O)c1ccc(N=Cc2c(O)n(-c3ccc(OCC)cc3)c(=O)[nH]c2=O)cc1` as the compound, how does the inhibition read?
**A.** -112%

**Q.** Which inhibition does the source give for `COc1ccccc1N(/N=C1\Sc2ccccc2C1=O)C(C)=O` here?
**A.** 6.58%

**Q.** How did the inhibition turn out when `COc1ccc(C(=O)COC(=O)c2ccc(NC(=O)c3ccccc3)cc2)cc1` was run?
**A.** 40.3%

**Q.** With `CCOC(=O)c1ccc(N=Cc2c(O)n(Cc3ccc4c(c3)OCO4)c(=O)[nH]c2=O)cc1` as the compound, how does the inhibition read?
**A.** -19.4%

**Q.** Which inhibition does the source give for `CC(=O)N(CN1C(=O)c2cc(Cl)c(Cl)cc2C1=O)c1ccc(C)c(Cl)c1` here?
**A.** -45.5%

**Q.** `COc1ccc(N(CN2C(=O)c3ccccc3C2=O)C(C)=O)cc1` was tested. Which inhibition did it give?
**A.** -43.9% and -51.6%

**Q.** How did the inhibition turn out when `O=C1NC(=O)C(=Cc2cc(Cl)c(OCc3ccc(C(=O)O)cc3)c(Cl)c2)C(=O)N1` was run?
**A.** -37.4%

**Q.** Which inhibition does the source give for `O=C(COC(=O)c1ccc(NC(=O)c2ccc([N+](=O)[O-])cc2)cc1)c1ccccc1` here?
**A.** 61.8% (active)

**Q.** Which inhibition does the source give for `CCn1nc(-c2ccc(OC)cc2)nc2c(=O)n(C)c(=O)nc1-2` here?
**A.** 28%

**Q.** How did the inhibition turn out when `COc1ccc(N(CN2C(=O)c3ccccc3C2=O)C(=O)C(F)(F)F)cc1` was run?
**A.** -44.5%

**Q.** `CC(=O)N(CN1C(=O)c2ccccc2C1=O)c1cc(C)ccc1C` was tested. Which inhibition did it give?
**A.** -34.4%

**Q.** How did the inhibition turn out when `O=c1cc[nH]c2cc(N3CCOCC3)c(F)cc12` was run?
**A.** -49%

**Q.** With `CCOC(=O)c1ccc(NC(=O)C2COc3ccccc3O2)cc1` (configuration not stated) as the compound, how does the inhibition read?
**A.** -40.6%

**Q.** Which inhibition does the source give for `CCOC(=O)c1ccc(NC(=O)c2c(C)cc(=O)oc2C)cc1` here?
**A.** -118%

**Q.** How did the inhibition turn out when `CCOC(=O)c1ccc(NC(=O)C2CCC(C)CC2)cc1` (configuration not stated) was run?
**A.** -28.3%

**Q.** For `CCOC(=O)c1ccc(NC(=O)C2CC(=O)N=C(N)S2)cc1` (configuration not stated), which inhibition is on record?
**A.** -67.2%

**Q.** Which inhibition does the source give for `CC(=O)N(/N=C1\Sc2ccccc2C1=O)c1ccc(Br)cc1` here?
**A.** 34.2%

**Q.** With `CC(=O)N(/N=C1\Sc2ccccc2C1=O)c1cccc(C)c1` as the compound, how does the inhibition read?
**A.** 20.1%

**Q.** How did the inhibition turn out when `CC(=O)N(CN1C(=O)c2ccccc2C1=O)c1ccccc1C` was run?
**A.** -32.5% and -28.6%

**Q.** `CCCCCCC(=O)N(CN1C(=O)c2ccccc2C1=O)c1ccccc1` was tested. Which inhibition did it give?
**A.** -23.4%

**Q.** `CCn1c(N/C(O)=C/C(O)(C(F)(F)F)C(F)(F)F)nc2ccccc21` was tested. Which inhibition did it give?
**A.** -49.9%

**Q.** For `CC(=O)N(/N=C1\Sc2ccccc2C1=O)c1ccc(C)cc1C`, which inhibition is on record?
**A.** 29.2%

**Q.** Which inhibition does the source give for `CC(=O)N(CN1C(=O)c2ccccc2C1=O)c1ccc(I)cc1` here?
**A.** -50.3% and -70.1%

**Q.** `CCOC(=O)c1ccc(NC(=O)C2C3CCC(C3)C2C(=O)O)cc1` (configuration not stated) was tested. Which inhibition did it give?
**A.** -61.5%

**Q.** For `CC(=O)N(/N=C1\Sc2ccccc2C1=O)c1ccccc1Cl`, which inhibition is on record?
**A.** -48.1%

**Q.** Which inhibition does the source give for `CCOC(=O)N1CCN(c2cc3nccnc3cc2F)CC1` here?
**A.** -52.1%

**Q.** With `CC(=O)N(/N=C1\Sc2ccccc2C1=O)c1ccccc1[N+](=O)[O-]` as the compound, how does the inhibition read?
**A.** 32%

**Q.** Which inhibition does the source give for `CC(=O)Oc1ccccc1N(/C=C1\Sc2ccccc2C1=O)C(C)=O` here?
**A.** -254% and -278%

**Q.** With `COc1ccc(-c2nc3c(=O)n(C)c(=O)nc-3n(C)n2)cc1OC` as the compound, how does the inhibition read?
**A.** 1.9%

**Q.** How did the inhibition turn out when `COc1ccc(N(/N=C2\Sc3ccccc3C2=O)C(C)=O)cc1` was run?
**A.** 30.5%
